# Reference: ChEMBL document CHEMBL2218924, “A broad activity screen in support of a chemogenomic map for kinase signalling research and drug discovery” (Biochem J, 2013)
# Key:
# [1] = biological target: MAP kinase-activated protein kinase 3 (Homo sapiens) (UniProt Q16644); conditions: at 1 µM
# [2] = biological target: T1, Serine/threonine-protein kinase STK11 (Homo sapiens) (UniProt Q15831); conditions: at 1 µM
# T1 sequence (whole entry): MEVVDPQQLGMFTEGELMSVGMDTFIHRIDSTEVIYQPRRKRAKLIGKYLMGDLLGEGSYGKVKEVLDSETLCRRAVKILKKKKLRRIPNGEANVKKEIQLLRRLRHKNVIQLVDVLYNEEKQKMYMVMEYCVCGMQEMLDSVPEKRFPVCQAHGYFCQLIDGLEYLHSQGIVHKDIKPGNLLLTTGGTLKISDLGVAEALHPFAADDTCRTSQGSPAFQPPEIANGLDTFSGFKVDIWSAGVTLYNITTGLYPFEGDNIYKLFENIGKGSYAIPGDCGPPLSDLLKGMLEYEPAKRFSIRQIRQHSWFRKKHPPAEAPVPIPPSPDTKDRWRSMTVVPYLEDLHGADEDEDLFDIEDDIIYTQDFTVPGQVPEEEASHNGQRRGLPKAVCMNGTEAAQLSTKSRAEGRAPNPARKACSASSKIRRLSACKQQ
# [3] = biological target: T1, Serine/threonine-protein kinase STK11 (Homo sapiens); conditions: at 10 µM
# [4] = biological target: Serine/threonine-protein kinase 10 (Homo sapiens) (UniProt O94804); conditions: at 1 µM
# [5] = biological target: Tyrosine-protein kinase Lck (Homo sapiens) (UniProt P06239); conditions: at 1 µM
# [6] = biological target: Tyrosine-protein kinase Lck (Homo sapiens) (UniProt P06239); conditions: at 1 µM; remark: listed apart in the source
# [7] = biological target: Tyrosine-protein kinase Lck (Homo sapiens) (UniProt P06239); conditions: at 10 µM
# [8] = biological target: Tyrosine-protein kinase Lyn (Homo sapiens) (UniProt P07948); conditions: at 1 µM
# [9] = biological target: Tyrosine-protein kinase Lyn (Homo sapiens) (UniProt P07948); conditions: at 10 µM
# [10] = biological target: Mitogen-activated protein kinase 3 (Homo sapiens) (UniProt P27361); conditions: at 1 µM
# [11] = biological target: Mitogen-activated protein kinase 3 (Homo sapiens) (UniProt P27361); conditions: at 10 µM
# [12] = biological target: Mitogen-activated protein kinase 1 (Homo sapiens) (UniProt P28482); conditions: at 1 µM
# [13] = biological target: Mitogen-activated protein kinase 1 (Homo sapiens) (UniProt P28482); conditions: at 10 µM
# [14] = biological target: MAP kinase-activated protein kinase 2 (Homo sapiens) (UniProt P49137); conditions: at 1 µM
# [15] = biological target: MAP kinase-activated protein kinase 2 (Homo sapiens) (UniProt P49137); conditions: at 10 µM
# [16] = biological target: MAP kinase-activated protein kinase 3 (Homo sapiens) (UniProt Q16644); conditions: at 10 µM
# [17] = biological target: Serine/threonine-protein kinase MARK1 (Homo sapiens) (UniProt Q9P0L2); conditions: at 1 µM
# [18] = biological target: Serine/threonine-protein kinase MARK1 (Homo sapiens) (UniProt Q9P0L2); conditions: at 10 µM
# [19] = biological target: Serine/threonine-protein kinase 10 (Homo sapiens) (UniProt O94804); conditions: at 10 µM
# [20] = biological target: Tyrosine-protein kinase Lck (Homo sapiens) (UniProt P06239); conditions: at 10 µM; remark: listed apart in the source
# Mitogen-activated protein kinase 1 (Homo sapiens), sequence (P28482 whole entry): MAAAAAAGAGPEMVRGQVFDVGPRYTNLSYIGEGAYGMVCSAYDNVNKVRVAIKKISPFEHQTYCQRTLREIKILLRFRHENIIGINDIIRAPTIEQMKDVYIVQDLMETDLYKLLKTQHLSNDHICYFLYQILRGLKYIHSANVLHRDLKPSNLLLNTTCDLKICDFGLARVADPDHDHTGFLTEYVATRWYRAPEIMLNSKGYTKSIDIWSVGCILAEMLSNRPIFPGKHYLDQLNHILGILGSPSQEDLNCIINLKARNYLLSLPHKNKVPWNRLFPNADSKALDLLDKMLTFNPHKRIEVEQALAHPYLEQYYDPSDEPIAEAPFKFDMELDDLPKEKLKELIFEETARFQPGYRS
# Serine/threonine-protein kinase MARK1 (Homo sapiens), sequence (Q9P0L2 whole entry, looked up): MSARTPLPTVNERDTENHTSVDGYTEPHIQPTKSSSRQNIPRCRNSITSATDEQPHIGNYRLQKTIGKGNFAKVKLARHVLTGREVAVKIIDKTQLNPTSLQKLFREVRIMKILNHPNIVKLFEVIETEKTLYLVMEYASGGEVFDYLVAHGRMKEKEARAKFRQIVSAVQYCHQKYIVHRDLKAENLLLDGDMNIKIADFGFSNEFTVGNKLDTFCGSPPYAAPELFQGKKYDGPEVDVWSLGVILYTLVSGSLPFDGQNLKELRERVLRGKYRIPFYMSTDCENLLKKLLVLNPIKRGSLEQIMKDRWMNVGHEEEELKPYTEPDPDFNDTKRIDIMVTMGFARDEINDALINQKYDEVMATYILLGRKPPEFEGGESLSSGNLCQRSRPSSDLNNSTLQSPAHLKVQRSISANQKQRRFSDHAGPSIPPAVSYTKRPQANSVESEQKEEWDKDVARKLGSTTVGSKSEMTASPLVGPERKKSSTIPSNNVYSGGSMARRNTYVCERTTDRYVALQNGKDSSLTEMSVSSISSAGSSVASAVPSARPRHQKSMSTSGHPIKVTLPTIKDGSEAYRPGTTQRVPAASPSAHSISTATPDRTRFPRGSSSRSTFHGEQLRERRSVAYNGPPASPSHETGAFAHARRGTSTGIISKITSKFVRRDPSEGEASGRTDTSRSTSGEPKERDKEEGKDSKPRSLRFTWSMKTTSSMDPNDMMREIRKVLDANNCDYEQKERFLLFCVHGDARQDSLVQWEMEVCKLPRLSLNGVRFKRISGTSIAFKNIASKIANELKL
# MAP kinase-activated protein kinase 2 (Homo sapiens), sequence (P49137 whole entry, looked up): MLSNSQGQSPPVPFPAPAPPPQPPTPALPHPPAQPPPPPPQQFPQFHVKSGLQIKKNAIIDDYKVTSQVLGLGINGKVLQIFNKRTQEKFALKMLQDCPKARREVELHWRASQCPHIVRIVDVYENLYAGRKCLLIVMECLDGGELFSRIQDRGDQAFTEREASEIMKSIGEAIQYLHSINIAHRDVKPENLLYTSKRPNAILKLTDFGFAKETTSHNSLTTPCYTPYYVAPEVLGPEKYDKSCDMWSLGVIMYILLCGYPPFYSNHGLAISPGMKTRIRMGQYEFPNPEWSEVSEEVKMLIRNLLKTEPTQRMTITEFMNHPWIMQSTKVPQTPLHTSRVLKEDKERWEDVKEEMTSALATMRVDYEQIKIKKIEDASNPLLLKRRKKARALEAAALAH
# Serine/threonine-protein kinase 10 (Homo sapiens), sequence (O94804 whole entry, looked up): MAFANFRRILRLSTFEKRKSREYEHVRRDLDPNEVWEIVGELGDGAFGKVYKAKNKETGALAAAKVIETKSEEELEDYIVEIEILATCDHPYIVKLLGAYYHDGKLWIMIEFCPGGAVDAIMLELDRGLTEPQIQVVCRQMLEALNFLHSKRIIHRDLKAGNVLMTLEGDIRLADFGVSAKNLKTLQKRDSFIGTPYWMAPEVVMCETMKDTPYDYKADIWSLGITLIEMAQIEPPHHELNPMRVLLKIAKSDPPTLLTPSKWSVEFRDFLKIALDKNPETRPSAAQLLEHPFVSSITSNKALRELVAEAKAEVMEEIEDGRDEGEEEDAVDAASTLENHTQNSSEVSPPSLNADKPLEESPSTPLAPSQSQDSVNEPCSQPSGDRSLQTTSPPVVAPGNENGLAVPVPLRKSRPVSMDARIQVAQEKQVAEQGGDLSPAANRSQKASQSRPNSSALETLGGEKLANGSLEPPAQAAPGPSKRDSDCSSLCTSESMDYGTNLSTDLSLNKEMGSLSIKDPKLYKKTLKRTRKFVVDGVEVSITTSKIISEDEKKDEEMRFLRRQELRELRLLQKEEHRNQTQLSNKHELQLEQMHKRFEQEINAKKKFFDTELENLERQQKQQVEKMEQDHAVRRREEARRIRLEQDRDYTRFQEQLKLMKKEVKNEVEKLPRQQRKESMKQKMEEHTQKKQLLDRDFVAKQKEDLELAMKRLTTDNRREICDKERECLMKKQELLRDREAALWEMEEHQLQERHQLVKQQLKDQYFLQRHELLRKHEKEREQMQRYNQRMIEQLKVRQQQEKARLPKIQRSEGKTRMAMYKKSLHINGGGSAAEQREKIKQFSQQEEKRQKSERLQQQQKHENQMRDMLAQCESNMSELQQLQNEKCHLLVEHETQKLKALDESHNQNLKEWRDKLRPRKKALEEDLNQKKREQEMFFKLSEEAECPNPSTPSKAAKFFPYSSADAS
# Tyrosine-protein kinase Lck (Homo sapiens), sequence (P06239 2-509 limits assumed): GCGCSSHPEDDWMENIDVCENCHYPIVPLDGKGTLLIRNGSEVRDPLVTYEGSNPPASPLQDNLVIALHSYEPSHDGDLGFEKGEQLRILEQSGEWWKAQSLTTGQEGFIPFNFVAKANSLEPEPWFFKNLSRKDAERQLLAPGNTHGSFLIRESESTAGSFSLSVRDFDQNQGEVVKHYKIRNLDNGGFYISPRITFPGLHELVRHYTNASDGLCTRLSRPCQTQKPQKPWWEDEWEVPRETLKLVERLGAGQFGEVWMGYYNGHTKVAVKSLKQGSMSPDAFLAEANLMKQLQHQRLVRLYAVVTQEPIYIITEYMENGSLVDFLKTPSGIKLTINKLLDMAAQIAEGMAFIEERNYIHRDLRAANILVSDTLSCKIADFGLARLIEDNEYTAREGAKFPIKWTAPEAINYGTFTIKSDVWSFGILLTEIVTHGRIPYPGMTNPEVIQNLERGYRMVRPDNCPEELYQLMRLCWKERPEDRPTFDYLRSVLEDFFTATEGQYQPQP
# MAP kinase-activated protein kinase 3 (Homo sapiens), sequence (Q16644 whole entry, looked up): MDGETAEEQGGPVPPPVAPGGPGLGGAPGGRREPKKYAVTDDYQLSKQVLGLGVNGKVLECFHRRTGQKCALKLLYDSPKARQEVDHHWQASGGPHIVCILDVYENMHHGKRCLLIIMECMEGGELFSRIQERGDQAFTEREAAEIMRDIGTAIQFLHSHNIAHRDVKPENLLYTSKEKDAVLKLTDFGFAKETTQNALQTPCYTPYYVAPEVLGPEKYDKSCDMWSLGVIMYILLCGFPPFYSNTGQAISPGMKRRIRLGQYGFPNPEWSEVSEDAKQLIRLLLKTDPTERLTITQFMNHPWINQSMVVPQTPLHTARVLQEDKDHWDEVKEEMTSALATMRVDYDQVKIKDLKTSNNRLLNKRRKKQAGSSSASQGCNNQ
# Tyrosine-protein kinase Lyn (Homo sapiens), sequence (P07948 2-512 limits assumed): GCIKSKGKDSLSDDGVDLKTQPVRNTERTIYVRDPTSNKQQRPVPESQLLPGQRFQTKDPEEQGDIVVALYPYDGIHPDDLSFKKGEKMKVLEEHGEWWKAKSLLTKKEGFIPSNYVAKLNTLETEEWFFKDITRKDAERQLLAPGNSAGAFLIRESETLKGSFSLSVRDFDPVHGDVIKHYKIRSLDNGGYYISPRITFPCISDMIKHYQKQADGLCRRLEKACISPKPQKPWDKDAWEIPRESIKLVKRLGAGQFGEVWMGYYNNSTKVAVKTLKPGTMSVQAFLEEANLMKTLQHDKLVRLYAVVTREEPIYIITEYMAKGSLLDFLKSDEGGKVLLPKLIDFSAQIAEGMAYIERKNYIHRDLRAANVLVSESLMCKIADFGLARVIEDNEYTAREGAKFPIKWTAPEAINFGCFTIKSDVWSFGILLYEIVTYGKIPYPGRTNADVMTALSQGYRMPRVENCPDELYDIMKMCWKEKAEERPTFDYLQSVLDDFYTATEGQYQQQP
# Mitogen-activated protein kinase 3 (Homo sapiens), sequence (P27361 whole entry): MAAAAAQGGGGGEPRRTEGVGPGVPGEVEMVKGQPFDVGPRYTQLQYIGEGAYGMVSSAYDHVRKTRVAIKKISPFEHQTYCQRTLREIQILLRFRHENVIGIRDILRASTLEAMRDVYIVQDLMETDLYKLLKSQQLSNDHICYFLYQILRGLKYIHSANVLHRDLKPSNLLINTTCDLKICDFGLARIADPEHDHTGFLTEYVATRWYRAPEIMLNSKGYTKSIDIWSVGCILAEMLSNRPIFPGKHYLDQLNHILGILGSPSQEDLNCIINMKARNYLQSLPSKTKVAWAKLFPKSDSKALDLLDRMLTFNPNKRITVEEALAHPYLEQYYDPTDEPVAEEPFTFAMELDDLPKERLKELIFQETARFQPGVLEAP
smiles,measurement,setting,value
CN(C)S(=O)(=O)c1ccc2c(c1)/C(=C/c1cc3c([nH]1)CCCC3)C(=O)N2,residual activity,[1],94%
O=[N+]([O-])/C=C/c1ccc2c(c1)OCO2,residual activity,[2],105%
same,residual activity,[3],95%
same,residual activity,[4],104%
same,residual activity,[5],135%
same,residual activity,[6],94%
same,residual activity,[7],81%
same,residual activity,[8],90%
same,residual activity,[9],73%
same,residual activity,[10],78%
same,residual activity,[11],86%
same,residual activity,[12],106%
same,residual activity,[13],84%
same,residual activity,[14],84%
same,residual activity,[15],108%
same,residual activity,[1],93%
same,residual activity,[16],83%
same,residual activity,[17],91%
same,residual activity,[18],85%
O=C1NC(=O)C(c2cn(CCCn3ccnc3)c3ccccc23)=C1Nc1ccccc1,residual activity,[1],126%
CCc1nc(-c2ccc(OC)cc2)[nH]c1-c1ccncc1,residual activity,[19],48%
same,residual activity,[10],100%
same,residual activity,[14],64%
same,residual activity,[15],82%
same,residual activity,[1],121%
same,residual activity,[16],118%
CC#CC(=O)Nc1cc2c(Nc3ccc(F)c(Cl)c3)ncnc2cn1,residual activity,[1],104%
CCn1cnc2c(Nc3cccc(Cl)c3)nc(N[C@@H]3CCCC[C@@H]3N)nc21,residual activity,[3],90%
same,residual activity,[4],60%
same,residual activity,[19],15%
same,residual activity,[5],27%
same,residual activity,[20],22%
same,residual activity,[6],61%
same,residual activity,[7],20%
same,residual activity,[8],6%
same,residual activity,[9],1%
same,residual activity,[10],49%
same,residual activity,[11],10%
same,residual activity,[12],62%
same,residual activity,[13],11%
same,residual activity,[1],115%
same,residual activity,[16],88%
same,residual activity,[17],77%
same,residual activity,[18],35%
CC(C)[C@H](CO)Nc1nc(Nc2cccc(Cl)c2)c2ncn(C(C)C)c2n1,residual activity,[2],99%
same,residual activity,[3],86%
same,residual activity,[4],91%
same,residual activity,[19],37%
same,residual activity,[5],28%
same,residual activity,[20],14%
same,residual activity,[6],52%
same,residual activity,[7],8%
same,residual activity,[8],11%
same,residual activity,[9],0%
same,residual activity,[10],98%
same,residual activity,[11],40%
same,residual activity,[12],102%
same,residual activity,[13],33%
same,residual activity,[14],81%
same,residual activity,[15],88%
same,residual activity,[1],124%
same,residual activity,[16],84%
same,residual activity,[17],78%
same,residual activity,[18],46%
O=c1[nH]c2ccccc2n1C1CCN(Cc2ccc(-c3nc4cc5[nH]cnc5cc4nc3-c3ccccc3)cc2)CC1,residual activity,[2],94%
same,residual activity,[3],97%
same,residual activity,[4],109%
same,residual activity,[19],90%
same,residual activity,[5],147%
same,residual activity,[20],125%
same,residual activity,[6],94%
same,residual activity,[7],44%
same,residual activity,[8],96%
same,residual activity,[9],53%
same,residual activity,[10],105%
same,residual activity,[11],67%
same,residual activity,[12],108%
same,residual activity,[13],107%
same,residual activity,[14],107%
same,residual activity,[15],103%
same,residual activity,[1],106%
same,residual activity,[16],90%
same,residual activity,[17],99%
same,residual activity,[18],90%
Oc1n[nH]c2nnc(-c3c(-c4ccccc4)nn4ccccc34)cc12,residual activity,[1],98%
O=c1c2ccccc2[nH]c(=S)n1CCN1CCC(=C(c2ccc(F)cc2)c2ccc(F)cc2)CC1,residual activity,[1],89%
N#C/C(=C(\N)Sc1ccc(N)cc1)c1ccccc1C(F)(F)F,residual activity,[1],98%
c1ccc(-c2n[nH]c3c2oc2ccccc23)cc1,residual activity,[1],94%
COc1ccc2c(c[n+](C)c3c4cc5c(cc4ccc23)OCO5)c1OC,residual activity,[3],90%
same,residual activity,[4],100%
same,residual activity,[19],93%
same,residual activity,[6],80%
same,residual activity,[7],79%
same,residual activity,[8],83%
same,residual activity,[9],65%
same,residual activity,[11],81%
same,residual activity,[14],94%
same,residual activity,[15],94%
same,residual activity,[1],99%
same,residual activity,[16],53%
same,residual activity,[17],98%
same,residual activity,[18],91%
COc1cc2ncnc(Nc3ccc(OCc4ccccc4)cc3)c2cc1OC,residual activity,[2],104%
same,residual activity,[3],98%
same,residual activity,[4],51%
same,residual activity,[19],43%
same,residual activity,[5],31%
same,residual activity,[20],10%
same,residual activity,[6],15%
same,residual activity,[7],12%
same,residual activity,[8],21%
same,residual activity,[9],9%
same,residual activity,[10],93%
same,residual activity,[11],88%
same,residual activity,[12],103%
same,residual activity,[13],99%
same,residual activity,[14],124%
same,residual activity,[15],105%
same,residual activity,[1],101%
same,residual activity,[16],115%
same,residual activity,[17],104%
same,residual activity,[18],94%
NCCNc1ncc(C(N)=O)c(Nc2cccc(C(F)(F)F)c2)n1,residual activity,[1],106%
N/C(=N\[N+](=O)[O-])N/N=C\c1ccc(-c2cccc([N+](=O)[O-])c2)o1,residual activity,[4],94%
same,residual activity,[19],99%
same,residual activity,[5],77%
same,residual activity,[20],93%
same,residual activity,[6],96%
same,residual activity,[7],91%
same,residual activity,[8],79%
same,residual activity,[9],66%
same,residual activity,[10],94%
same,residual activity,[11],99%
same,residual activity,[16],88%
same,residual activity,[17],98%
same,residual activity,[18],85%
CC(C)(C)c1cc(C=C(C#N)C#N)cc(Br)c1O,residual activity,[4],100%
same,residual activity,[19],68%
same,residual activity,[20],49%
same,residual activity,[6],105%
same,residual activity,[8],73%
same,residual activity,[9],13%
same,residual activity,[10],129%
same,residual activity,[11],97%
same,residual activity,[12],105%
same,residual activity,[13],104%
same,residual activity,[14],104%
same,residual activity,[1],107%
same,residual activity,[16],69%
same,residual activity,[17],105%
COc1ccc2c(c1)/C(=C/c1cnc[nH]1)C(=O)N2,residual activity,[2],81%
same,residual activity,[3],24%
same,residual activity,[4],60%
same,residual activity,[19],19%
same,residual activity,[8],72%
same,residual activity,[9],17%
same,residual activity,[12],97%
same,residual activity,[13],35%
same,residual activity,[14],99%
same,residual activity,[15],99%
same,residual activity,[16],123%
same,residual activity,[17],32%
same,residual activity,[18],4%
